Our source for the inhibition values is PubChem BioAssay AID2013 (Sanford-Burnham Center for Chemical Genomics, 2009).

Among all 290,000 compounds or so, about 370 (0.13%) were called active. The entries come from a sample that favours actives as a whole. Entries with a potency or affinity are not part of this list. Unmarked numbers belong to inactive results.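 How the source made its calls: active means spots per cell inhibited over 60%, with over 100 cells counted and total cytoplasm intensity under 500,000; inconclusive means wells with under 100 cells, flagged as likely toxic; inactive means the rest.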

In this test the target is G-protein coupled receptor 55 (Homo sapiens) (UniProt Q9Y2T6). Kind of test: inhibition of LPI-stimulated GPR55 beta-arrestin translocation – imaging, U2OS, beta-arrestin-GFP, LPI agonist, primary screen (AID 2013).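 Further: U2OS cells stably carrying GPR55 and arrestin-GFP stimulated by 5 µM LPI near EC80; imaged beta-arrestin-GFP aggregate spots per cell after agonist stimulation; plate controls were LPI-stimulated DMSO wells for no effect and DMSO wells without LPI for full effect.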 As to conditions: LPI antagonism, at 10 µM, active compounds read high.
Sequence of G-protein coupled receptor 55 (Homo sapiens) (Q9Y2T6 whole entry, looked up): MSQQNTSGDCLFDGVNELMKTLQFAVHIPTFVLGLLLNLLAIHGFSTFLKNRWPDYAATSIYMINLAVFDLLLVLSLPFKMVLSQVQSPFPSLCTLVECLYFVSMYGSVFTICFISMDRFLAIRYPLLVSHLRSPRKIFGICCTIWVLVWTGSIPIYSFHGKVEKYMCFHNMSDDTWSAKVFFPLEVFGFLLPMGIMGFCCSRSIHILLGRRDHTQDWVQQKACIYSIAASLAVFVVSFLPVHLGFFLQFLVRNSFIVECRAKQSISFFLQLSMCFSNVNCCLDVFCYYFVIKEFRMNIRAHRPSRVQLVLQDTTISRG
By inhibition is commonly meant the drop in the measured response relative to a control, in per cent. `COc1ccc(C(CCNCc2ccc(F)cc2)c2ccc(F)cc2)cc1` (centres undefined): the inhibition was 45.1%.
With `O=c1c(-c2ccc(Cl)cc2)coc2c(CN3CCOCC3)c(O)ccc12`, the inhibition was -5.8%.
Turning to `Cc1cc(C)c(C)c(Oc2ncnc(N)c2[N+](=O)[O-])c1`, the inhibition was 0.6%.
In the case of `O=C(NCCCN1CCN(c2ccc(F)cc2)CC1)NC12CC3CC(CC(C3)C1)C2`, the inhibition was -1.6%.
`N#C/C(=C/c1cn[nH]c1-c1ccc(Br)cc1)C(=O)O`: the inhibition is 3%.
In the case of `O=C(Cn1ncn2c(cc3ccccc32)c1=O)NCCc1cccs1`, the inhibition was -4.4%.
In the case of `CCCCn1c(NC(C)=O)c(C#N)c2nc3ccccc3nc21`, the inhibition was 17%.
Consider `O=C(O)c1cc(NS(=O)(=O)c2ccc(NCc3ccccc3)c([N+](=O)[O-])c2)cc(C(=O)O)c1`, for which the inhibition was 58.9%.
With `CC(C)C[C@H](NC(=O)Nc1ccccc1F)C(=O)O`, the inhibition is 2.2%.
`CCOC(=O)C(C)(C)N(Cc1cccc(C)c1)S(=O)(=O)c1ccc(Cl)c([N+](=O)[O-])c1`: the inhibition is 73.8% (active).
The same measure for `Fc1ccc(NC(=S)NC2CCN(Cc3ccccc3)CC2)cc1`: 28.1%.
Turning to `O=C(O)c1cccc(N2C(=O)/C(=C/c3ccc([N+](=O)[O-])cc3)C=C2c2ccccc2)c1`, the inhibition was -16.1%.
`CC(=O)N(C1CC(C)C(C#N)(C#N)C1(C#N)C#N)N(C)C` (centres undefined): the inhibition was 7.5%.
Turning to `Cc1nnc(-c2cccc(Br)c2)c2cn(-c3ccccc3Cl)nc12`, the inhibition is 7.4%.
Consider `CC(NC(=O)CN1CCCC1)C12CC3CC(CC(C3)C1)C2` (centres undefined), for which the inhibition is -3.7%.
Take `Cc1cc(=O)c(C(=O)O)nn1-c1ccccc1C(F)(F)F`: the inhibition was -0.4%.
Take `COCCNC(=O)C(OC(=O)CC1Sc2ccccc2NC1=O)c1ccncc1` (centres undefined): the inhibition is 1.2%.
Turning to `Cc1ccc(-c2csc(N(CCCN3CCOCC3)C(=O)c3ccco3)n2)cc1`, the inhibition was 21.7%.
In the case of `Cn1c(=O)n(CCc2ccccc2)c(=O)c2c1nc1n2CCCN1c1ccccc1`, the inhibition is 8.1%.
The same measure for `O=C(Nc1ccccc1)c1nnsc1S(=O)(=O)c1ccc(Cl)cc1`: 4.3%.
With `CCn1c(Cn2nnc(-c3ccccc3)n2)nnc1SCC(=O)Nc1ccccc1`, the inhibition is -10.2%.
For `CCCC(=O)N(C1CC(C)C(C#N)(C#N)C1(C#N)C#N)N(C)C` (centres undefined), the inhibition was 98.9% (active).
Turning to `CNc1nc(NCc2ccccc2)c2ccccc2n1`, the inhibition is 5.4%.
`CCOC(=O)c1c(C)n(C)c2ccc(OC)c(NC(=O)CN3CCC(C(=O)OCC)CC3)c12`: the inhibition was -6.7%.
As for `Cc1nc(COc2ccc(C(=O)Nc3ccccc3N3CCOCC3)cc2)cs1`, the inhibition is 2.8%.
Then `CCOC(=O)CC(NC(=O)CCS(=O)(=O)c1ccc2c(c1)n(C)c(=O)c(=O)n2C)c1ccc(C)cc1` (centres undefined), with 10.2%; and `O=C(CCC(=O)n1ncc2ccccc21)NCc1ccc(F)cc1`, with -2.2%; and `S=c1[nH]nc(CCc2ccc(Cl)cc2)o1`, with 9.7%.
As for `Cc1nc2ccc(S(=O)(=O)N3CCCCC3)cc2s1`, the inhibition was -5.9%.
As to `CCN1C(=S)N[C@@H](c2cccc(F)c2)C(C(=O)OC)=C1C`, the inhibition was 4.1%.
Take `CCc1ccccc1S(=O)(=O)Cc1ccc(C(=O)N2CCN(c3ccccn3)CC2)o1`: the inhibition was -4.8%.
Consider `N#CC(C#N)=C1C=C2C=C(N3CCCCCC3)CCC2CC1` (centres undefined), for which the inhibition was 23.3%.
Consider `CC(=O)c1ccc(N2CCN(C3CCC(C(C)(C)C)CC3)CC2)cc1` (centres undefined), for which the inhibition is 9%.
For `CCC(C)NC(=O)C(Sc1ccccc1)c1ccccc1` (centres undefined), the inhibition was -0.3%.
In the case of `O=C(Nc1ccccc1O)c1ccc2c(c1)C(=O)N(Cc1ccco1)C2=O`, the inhibition was 1.9%.
On to `COc1ccc(Cl)cc1S(=O)(=O)n1ccnc1`, for which the inhibition was 4.2%.
Turning to `COc1ccc(S(=O)(=O)N2CCCOC2CNC(=O)C(=O)NCc2ccccc2F)cc1C` (centres undefined), the inhibition is 22%.
For the molecule `CC(=O)Nc1ccc(S(=O)(=O)NC(CC(=O)NCCc2ccccc2)C(C)C)cc1` (centres undefined), the inhibition is 12.5%.
With `Cc1cc(=O)oc2cc(OCC(=O)N3CCN(c4ccccc4)CC3)c(Cl)cc12`, the inhibition is 6.4%.
On to `O=S(=O)(/N=C/N1CCOCC1)c1ccc(Cl)cc1`, for which the inhibition was 8.2%.
For the molecule `N=C1S/C(=C\c2cccc3ccccc23)C(=O)N1c1ccc(F)cc1`, the inhibition is -1.5%.
Take `Nc1nonc1-n1nnc(C(=O)N/N=C/c2ccccc2Cl)c1-c1ccc2c(c1)OCO2`: the inhibition was -3.5%.
`CCOC(=O)c1c(CN(C)C)n(-c2ccccc2)c2cc(Br)c(OC)cc12`: the inhibition was -15.4%.
For `COc1ccccc1-n1c(SCC(=O)Nc2cccc(C)c2)nc2c(c1=O)SCC2`, the inhibition was 0.7%.
Take `N#CC1=C2N=C(N)c3ccccc3N2C2=C(C(=O)CCC2)C1c1ccc(F)cc1` (centres undefined): the inhibition is 13.1%.
Take `COC(CNC(=O)c1ccc2c3c(onc13)-c1ccccc1C2=O)OC`: the inhibition was 99.4% (active).
Turning to `O=C(CN1C(=O)S/C(=C\c2ccc(Cl)cc2)C1=O)NCCCn1ccnc1`, the inhibition is -24.8%.
As for `C/C(Cl)=C\CSc1nnc2n(N)c(=O)c3ccccc3n12`, the inhibition was -16.2%.
Then `COc1ccccc1NC(=O)Nc1ccnn1C1CCCCC1`, with 0.2%; and `c1ccc(-c2nc(-n3ccnc3)nc(-n3ccnc3)n2)cc1`, with 4.8%.
Consider `CCOC(=O)c1cnc(SC)nc1Oc1cccc(NC(=O)c2cccc(Cl)c2Cl)c1`, for which the inhibition was 9.1%.
On to `C#CCNC(=O)C1=C[C@@H](c2csc3ccccc23)[C@H](CCCO)[C@@H](OCC)O1`, for which the inhibition was 14.1%.
The same measure for `Cc1ccc(/C=c2\s/c(=C(/C#N)C(=O)N3CCCC3)n(Cc3ccco3)c2=O)s1`: 5.1%.
`O=C(CSc1ncccn1)N1CCN(S(=O)(=O)c2ccccc2)CC1`: the inhibition was 9.7%.
Regarding `Cc1ccc(NC(=O)COC(=O)C2CC3C=CC2C3)cc1S(=O)(=O)N1CCCCC1` (centres undefined), the inhibition was 64.8% (active).
Regarding `CCC(C)n1c(SCC(=O)NC(=O)c2cccn2C)nc2ccccc2c1=O` (centres undefined), the inhibition was 99.6% (active).
Turning to `CC(=NCCc1ccccc1)C1=C(O)COC1=O`, the inhibition is 13.7%.
Take `CCOC(=O)C1=C(C(F)(F)F)Nc2ncnn2C1c1cccc(OC)c1OC` (centres undefined): the inhibition was 13.1%.
Regarding `Nn1c(COc2cccc(Cl)c2)nc2ccccc2c1=O`, the inhibition was -10.2%.
